Only some compounds are listed: those with a hit (about 1.1% of all), similar ones and a draw of the others.
CaV13 ICDI inh = Disruptors of the CACNA1D IQ motif to Ca2+-dependent inactivation inhibitor domain association, primary screening, Förster resonance energy transfer in intact living …; HEK cells, CFP/YFP FRET ICDI-IQ, plate reader, 10 min; percent FRET-ratio fall versus neutral wells; inhibition, % at 12.3 µM; 340,000 compounds, 0.098% hits;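 active = mean replicate inhibition of at least 30% and at least 1% of replicates passing that level; inconclusive = only one of the two criteria is met; inactive = neither criterion is met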
Granule exo inh = blocks lytic granule exocytosis. 360,000 compounds, 0.66% hits. TALL-104 LAMP-1 surface exposure, flow cytometry; cells stimulated with thapsigargin and PMA. inhibition, % at 10 µM. AID 651702;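 active = inhibition above about 55%, limit read from the data; inconclusive = no clear call, values can overlap the other calls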
ABCB6 inh MLPCN = human ABCB6 transporter inhibition | K562-ABCB6 porphyrin accumulation, flow cytometry, 1 h; hits give low values | fluorescence ratio to DMSO, % at 10 µM | 360,000 compounds, 0.19% hits | AID 602162;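 active = fluorescence ratio to DMSO below 75%, the collection mean minus 3 SD; inconclusive = too few cells collected in the well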;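 also: signal is porphyrin accumulated inside mitochondria; lower ratio means ABCB6 inhibition with less porphyrin fluorescence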
VLA-4 inh = inhibition in a human VLA-4 binding assay; P13612; VLA-4 expressing cells, ligand binding flow cytometry; inhibition, % (about 7 µM as worked out from the volumes in the protocol); 330,000 compounds, 0.2% hits; AID 2557; in the data active = inhibition above about 50%
Target sequence (P13612 whole entry, looked up): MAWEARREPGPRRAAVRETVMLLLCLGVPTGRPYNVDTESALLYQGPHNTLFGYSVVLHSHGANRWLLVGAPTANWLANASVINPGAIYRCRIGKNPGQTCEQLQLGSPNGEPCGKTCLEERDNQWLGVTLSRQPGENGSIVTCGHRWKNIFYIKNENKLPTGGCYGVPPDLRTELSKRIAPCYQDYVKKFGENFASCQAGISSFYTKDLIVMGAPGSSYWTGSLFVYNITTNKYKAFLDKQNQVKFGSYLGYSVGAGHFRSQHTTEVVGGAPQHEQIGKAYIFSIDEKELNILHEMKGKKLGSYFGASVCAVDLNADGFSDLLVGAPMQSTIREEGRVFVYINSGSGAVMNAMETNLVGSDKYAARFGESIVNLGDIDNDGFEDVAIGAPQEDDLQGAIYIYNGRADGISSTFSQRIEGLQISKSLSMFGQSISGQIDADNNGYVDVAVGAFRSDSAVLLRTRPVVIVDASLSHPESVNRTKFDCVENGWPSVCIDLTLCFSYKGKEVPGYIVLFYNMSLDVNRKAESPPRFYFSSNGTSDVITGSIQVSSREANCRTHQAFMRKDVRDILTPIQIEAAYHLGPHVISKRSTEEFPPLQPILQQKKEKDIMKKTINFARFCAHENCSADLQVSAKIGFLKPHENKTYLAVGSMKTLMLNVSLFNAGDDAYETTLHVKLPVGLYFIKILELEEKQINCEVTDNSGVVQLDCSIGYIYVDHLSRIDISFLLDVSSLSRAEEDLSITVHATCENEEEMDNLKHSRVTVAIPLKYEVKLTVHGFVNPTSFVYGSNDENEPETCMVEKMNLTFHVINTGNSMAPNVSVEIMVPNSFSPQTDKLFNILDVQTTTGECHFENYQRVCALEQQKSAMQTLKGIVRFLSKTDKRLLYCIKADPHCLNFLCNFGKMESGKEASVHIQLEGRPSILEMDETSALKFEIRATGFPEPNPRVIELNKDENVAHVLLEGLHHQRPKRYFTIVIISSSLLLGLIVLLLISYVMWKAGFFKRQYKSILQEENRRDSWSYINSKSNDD
Exocytosis CP01 = blocks lytic granule exocytosis | shares compounds with Granule exo inh | TALL-104 cells, LAMP-1 externalization, flow cytometry; stimulated with PMA plus thapsigargin | inhibition, % at 10 µM | 1,500 compounds, 11% hits | AID 651954; in the data active = inhibition above about 60%
Large screens that a line does not name were inactive (follow-up assays come after a bar, where shown).

CN1CCc2c(sc(NC(=O)Cc3ccccc3)c2C(N)=O)C1	none
CC1=Nc2ccccc2/C1=C\c1nc(-c2ccc(F)cc2)oc1O	Granule exo inh 76.1 | Exocytosis CP01 inactive
CN(C)C1CN(Cc2cn(Cc3ccc(C(F)(F)F)cc3)nn2)S(=O)(=O)C1 (stereo not given)	none (no result: VLA-4 inh)
CC(=O)N1c2ccccc2S(=O)(=O)c2c1ccc1ccccc21	Granule exo inh 79 (no result: VLA-4 inh) | Exocytosis CP01 inactive
COC(=O)[C@]12C[C@H](CC(=O)NCC3CCCCC3)C(=O)N(Cc3ccc4c(c3)OCO4)C1=C[C@H](COCc1ccccc1)O[C@@H]2C	none (no result: Granule exo inh, ABCB6 inh MLPCN, VLA-4 inh)
O=C(O)c1ccc(NC2=C/C(=N/S(=O)(=O)c3cccs3)c3ccccc3C2=O)cc1	none (no result: VLA-4 inh)
Fc1ccc(CN2CCN(c3ncnc4scc(-c5ccccc5)c34)CC2)cc1	Granule exo inh 74.5 | Exocytosis CP01 inactive
CCOC(=O)c1c(NC(=O)COC(=O)c2ccc(C)s2)sc2c1CC(C)(C)NC2(C)C	Granule exo inh 64 | Exocytosis CP01 inactive
Cc1cccc(CN2CCC(C(=O)Nc3cccc(-c4cccc(F)c4)c3)CC2)n1	Granule exo inh 61.8 | Exocytosis CP01 inactive
CCN(CC)CCCC(C)NC(=O)c1c(NC(=O)c2ccccc2)sc2c1CCCC2 (stereo not given)	Granule exo inh 77.8 | Exocytosis CP01 inactive
NC(=O)SCC(=O)Nc1ccc(Cl)cc1	Granule exo inh 77.9 | Exocytosis CP01 inactive
COc1ccc(Cl)cc1N(C(=O)c1ccco1)C(C(=O)NC1CCCC1)c1ccco1 (stereo not given)	Granule exo inh 64.3 | Exocytosis CP01 inactive
O=C(C1=C(c2ccccc2)C(=O)c2ccccc2C1=O)c1ccccc1	none (no result: VLA-4 inh)
CC(=O)Nc1cccc(-c2ccnc3c2CC(C(=O)Nc2cccc(OC(F)(F)F)c2)O3)c1 (stereo not given)	none (no result: VLA-4 inh)
COc1ccc(-c2csc3ncnc(N4CCN(c5ccccc5OC)CC4)c23)cc1	Granule exo inh 87.9 | Exocytosis CP01 inactive
Cc1ccccc1N1C(=O)CC(Sc2nnc(-c3ccccc3)o2)C1=O (stereo not given)	Granule exo inh 87.6 (no result: CaV13 ICDI inh) | Exocytosis CP01 inactive
Cc1cccc(-c2ccc(NC(=O)C3CCN(CC4CC4)CC3)cc2)c1	none
Cc1cc(Nc2cccc(Cl)c2)nc(-c2ccccc2O)n1	Granule exo inh 56 | Exocytosis CP01 inactive
CCCCCCSc1cc(-c2nc3cnccn3c2NCCCC)ccc1OC	none (no result: CaV13 ICDI inh)
Cc1cc(-c2csc3ncnc(N4CCN(C)CC4)c23)cc(C)c1C	Granule exo inh 96.2 | Exocytosis CP01 inactive
CC(C)c1ccc(NC(=O)[C@H](NC(=O)[C@@H]2Cc3ccccc3CN2)c2ccccc2)cc1	Granule exo inh 59.4 | Exocytosis CP01 inactive
O=C(CCCc1nc(-c2ccc(Cl)cc2)no1)NC1CCCC1	Granule exo inh 57 (no result: CaV13 ICDI inh) | Exocytosis CP01 inactive
CCN(CC)CCC(=O)N1C/C(=C/c2ccccc2)C(=O)/C(=C\c2ccccc2)C1	Granule exo inh 79 (no result: VLA-4 inh) | Exocytosis CP01 inactive
CCC(CC)C(=O)NCCc1ccc(OC)cc1	none
COc1cccc(C(=O)N[C@H](C(=O)N2CCC[C@H]2C(=O)NCCc2ccccc2Cl)C(C)C)c1	none (no result: Granule exo inh, ABCB6 inh MLPCN, VLA-4 inh)
CCOC(=O)c1c(NC(=O)c2cccs2)sc2c1CCN(C(=O)OCC)C2	Granule exo inh 83.1 (no result: CaV13 ICDI inh) | Exocytosis CP01 inactive
CCN(CC(=O)Nc1ccc(NC(C)=O)cc1)C(=O)/C=C/c1ccco1	none
COc1cc2nc(SCc3ccc(F)cc3)n(Cc3cccs3)c(=N)c2cc1OC	none
Cc1c2ccccc2nc2c(F)c(NCCO)c(F)c(F)c12	none
COc1cccc(-c2cnc3c(NC(C)=O)cc(-c4ccccc4OC)cn23)c1	Granule exo inh 75.9 (no result: VLA-4 inh) | Exocytosis CP01 93.6
Cc1cc(C)cc(N(C(=O)c2csnn2)C(C(=O)NC2CCCCC2)c2cccnc2)c1 (stereo not given)	none
c1ccc(CCn2c(C3CC3)nc3ccccc32)cc1	none
COc1cccc(-c2cc(CNC(=O)[C@H]3O[C@@H](n4cnc(C(N)=O)n4)[C@H](O)[C@@H]3O)no2)c1	none (no result: Granule exo inh, ABCB6 inh MLPCN, VLA-4 inh)
CN=Cc1nc(-c2ccccc2)oc1O	none
O=C(NCc1ccncc1)C(=O)Nc1nc(C23CC4CC(CC(C4)C2)C3)cs1	Granule exo inh 77 | Exocytosis CP01 inactive
Cc1ccc(S(=O)(=O)n2ccc3c(OCCOCCNCc4ccc(F)cc4)cccc32)cc1	Granule exo inh 75 | Exocytosis CP01 69
COCc1[nH]nc2c1C(c1ccccc1)N(Cc1ccccc1)C2=O (stereo not given)	none (no result: Granule exo inh, ABCB6 inh MLPCN, VLA-4 inh)
CCN(CC(=O)Nc1ccc(OC)cc1)C(=O)c1ccc2c(c1)NC(=O)C(C)S2 (stereo not given)	none
O=C(CSc1nc(C2CC2)nc2ccccc12)Nc1ccccc1	Granule exo inh 77.5 | Exocytosis CP01 inactive
CC(=O)Nc1cc(-c2ccccc2F)cn2c(-c3ccccc3)cnc12	Granule exo inh 79.2 (no result: VLA-4 inh) | Exocytosis CP01 94.1
CC(NC(=O)CC12CC3CC(CC(C3)C1)C2)C(=O)O (stereo not given)	Granule exo inh 63 | Exocytosis CP01 inactive
Cc1ccc(S(=O)(=O)CCc2nnc(NC(=O)c3cnccn3)s2)cc1	none
CCSc1ncc(Cl)c(C(=O)Nc2ccc(S(=O)(=O)Nc3ncccn3)cc2)n1	none
Cc1ccc(/C=N/Nc2ccnc3cc(Cl)ccc23)c(C)c1	none
Cc1ccc(Br)cc1S(=O)(=O)N1CCN(c2ccccc2)CC1	Granule exo inh 66 | Exocytosis CP01 inactive
c1ccc(OCCOCCN2CCN(C(c3ccccc3)c3ccccc3)CC2)cc1	Granule exo inh 59 | Exocytosis CP01 inactive
COC(=O)C1=C(C)N(C)C(=NCC2CC2)NC1CCc1ccccc1 (stereo not given)	none (no result: Granule exo inh, ABCB6 inh MLPCN, VLA-4 inh)
Cc1ccccc1C(=O)N1CCC(C(=O)Nc2nccs2)CC1	none
COC(=O)[C@]12C[C@H](CC(=O)NCc3ccccc3)C(=O)N(CCC3=CCCCC3)C1=C[C@H](COCc1ccccc1)O[C@@H]2C	none (no result: Granule exo inh, ABCB6 inh MLPCN, VLA-4 inh)
CC(C)C[C@H](NC(=O)C1CCCC1)C(=O)N1CCC[C@H]1C(=O)NCc1ccccc1	none (no result: Granule exo inh, ABCB6 inh MLPCN, VLA-4 inh)
Cc1ccc(CCNC(=O)CCS(=O)(=O)c2ccc(Br)cc2)cc1	none
COc1cccc(CN2CCC(C(=O)Nc3ccc(-c4cccc(C)c4)cc3)CC2)c1O	Granule exo inh 74 | Exocytosis CP01 inactive
Cc1cc(NS(=O)(=O)c2ccc(NC(=O)COc3ccc(Cl)c(C)c3)cc2)no1	none (no result: VLA-4 inh)
N#CC1C(=O)c2ccccc2C1c1ccccc1 (stereo not given)	Granule exo inh 63.7, ABCB6 inh MLPCN inconclusive (no result: VLA-4 inh) | Exocytosis CP01 inactive
O=C(NCCCN1CCOCC1)c1ccc(/C=C2\Oc3ccccc3N(Cc3ccccc3F)C2=O)cc1	Granule exo inh 63 | Exocytosis CP01 inactive
Cc1sc2ncnc(N3CCN(Cc4ccccc4)CC3)c2c1-c1ccc(F)cc1	Granule exo inh 65.4 | Exocytosis CP01 inactive
CN(C)CCCNc1ncnc2oc(-c3ccccc3)c(-c3ccccc3)c12	Granule exo inh 58.9 | Exocytosis CP01 inactive
Cn1cncc1C#Cc1c(-c2ccc(S(C)(=O)=O)cc2)sc2ccccc12	Granule exo inh 102.9 | Exocytosis CP01 97.0
